Measured values taken from PubChem BioAssay AID485367 (National Center for Advancing Translational Sciences (NCATS), 2010).
The whole screen tested about 330,000 compounds, of which about 560 (0.17%) were called active. Another 1% or so got no clear call; they are omitted. This excerpt belongs to a sample that is enriched for actives. A number with no mark means an inactive call. Calls come from the whole dose curve; as a rule, active = well fitted inhibition curve with a large enough effect; inconclusive = small, poorly fitted or top-dose-only effect, or effect the other way; inactive = flat fitted curve, though single readings scatter.

biological target: ATP-dependent 6-phosphofructokinase (Trypanosoma brucei brucei) (UniProt O15648); assay: qHTS Assay to Find Inhibitors of T. brucei phosphofructokinase; note: nearly all actives have a fitted effect of over 60% in size; settings: T. brucei PFK, ADP-Glo luminescence; series mostly up to 57.5 µM; activity, negative = inhibition: at the top concentration
Description: NIH Molecular Libraries Probe Production Network [MLPCN] NIH Chemical Genomics Center [NCGC] Grant: 1 R03 MH092153-01 PI Name: Malcolm Walkinshaw, University of Edinburgh NCGC Assay Overview: Various species of the protozoan family Trypanosomatidae are responsible for a range of serious human diseases in tropical and subtropical areas of the world. […] Many of the disorders caused by trypanosomatids are fatal if left untreated, but most currently used drugs are inefficient and toxic. […] Oxidative metabolism involving the mitochondrial tricarboxylic acid cycle and oxidative phosphorylation are repressed in these parasites, and recent RNA interference (RNAi) experiments have shown that even partial depletion of certain individual glycolytic enzymes can lead to the death of cultured parasites. One such glycolytic enzyme, phosphofructokinase (PFK), catalyzes the formation of fructose-1,6-bisphosphate (F1,6BP) and ADP from fructose-6-phosphate (F6P) and ATP, and in many metabolic circumstances makes an important contribution to the control of flux through the glycolytic pathway. As a specific glycolytic target, PFK is particularly attractive as it catalyzes the first irreversible step in glycolysis, and structural and kinetic studies have shown very substantial and essential differences from corresponding host enzymes, allowing for the discovery of parasite-selective inhibitors. The goal of this screen is to find small-molecule inhibitors of T. brucei PFK using a biochemical assay that measures PFK activity as a function of ADP production. A luminescence-based assay for T. brucei PFK activity has been developed which uses luciferase to detect production of ADP. Traditional luciferase-based nucleotide detection reagents rely on ATP production as a direct substrate for the luciferase reaction; however, PFK catalyzes the transfer of a phosphate from ATP to F6P, resulting in the net depletion of ATP. To directly measure the ADP product of the PFK reaction, we used the ADP-Glo detection kit (Promega), which utilizes two separate reactions to 1) deplete all remaining uncatalyzed ATP and 2) convert all remaining ADP to ATP, which is then detected through a traditional luciferase-coupled reaction. Compounds were screened as a concentration-titration series that ranged from 57 uM to 0.7 nM.
NCGC Assay Protocol Summary: NCGC Assay Protocol Summary: Substrate buffer was dispensed into white, solid 1536-well plates at 3uL/well in 0.1M triethanolamine (TEA) buffer, pH 8.0, containing final concentrations of 5 mM MgCl2, 0.01% Tween20, 0.5 mM fructose-6-phosphate (F6P) and 0.1mM ATP. Then, 23 nL of compounds or DMSO were delivered to each well using a pin tool. One uL T. brucei PFK (0.1M TEA, 0.01% Tween20, 0.1% bovine serum albumin (BSA) and 1.25nM PFK, final concentrations) was then dispensed, and plates were incubated at room temperature for 45 min. The luminescent detection reagent, ADP-Glo (Promega), was then added in two steps: the first reagent, ADP-Glo (which converts remaining uncatalyzed ATP), was added at 2.5uL/well and incubated for ten minutes at room temperature, and the second component, Kinase Detection reagent (which converts ADP to ATP as a substrate for luciferase-based luminescence), was added immediately after at 5uL/well, followed by one final ten minute room temperature incubation. The plates were measured on a ViewLux plate reader for luminescent signal using a clear filter with a one second exposure. The %Activity was determined from the corrected luminescence values. As no specific T. brucei PFK inhibitors have been identified in the literature, 1x (1.25nM) and 0x PFK enzyme controls (untreated) were included to normalize %Activity of identified inhibitors; 0x enzyme values corresponded to 100%Activity (full inhibition), while 1x PFK enzyme values were used to normalize 0%Activity (no inhibition). Concentration-response curves were fitted to the signals arising from the resulting luminescence. […]
Potency is the fitted concentration of half-maximal effect.

ATP-dependent 6-phosphofructokinase (Trypanosoma brucei brucei), sequence (O15648 whole entry, looked up): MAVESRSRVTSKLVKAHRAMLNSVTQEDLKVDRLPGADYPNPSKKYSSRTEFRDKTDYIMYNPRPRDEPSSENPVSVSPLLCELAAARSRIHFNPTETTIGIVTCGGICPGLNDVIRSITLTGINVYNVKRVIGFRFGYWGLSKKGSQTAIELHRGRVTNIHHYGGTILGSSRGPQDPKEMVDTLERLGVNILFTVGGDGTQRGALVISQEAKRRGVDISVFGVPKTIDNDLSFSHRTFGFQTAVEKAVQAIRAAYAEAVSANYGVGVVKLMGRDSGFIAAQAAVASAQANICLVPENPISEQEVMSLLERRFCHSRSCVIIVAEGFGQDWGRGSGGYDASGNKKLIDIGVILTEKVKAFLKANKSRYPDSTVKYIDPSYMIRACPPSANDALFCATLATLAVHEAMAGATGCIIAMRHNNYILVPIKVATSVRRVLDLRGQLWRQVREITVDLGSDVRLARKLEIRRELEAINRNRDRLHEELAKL

**Q.** With `CCOc1ccc(C(c2c(C)[nH][nH]c2=O)c2c(C)[nH][nH]c2=O)cc1OCC` as the compound, how does the “activity, negative = inhibition” value read?
**A.** Its value is -5.84%.

**Q.** For `Cc1ccc(C2CC(c3cccc(Br)c3)n3nc(N)nc3N2)cc1` (stereo not given), which “activity, negative = inhibition” value is on record?
**A.** Its value is 5.14%.

**Q.** How did the “activity, negative = inhibition” value turn out when `CC(NCC(=O)Nc1ccccc1C(=O)NC1CC1)c1ccccc1Cl` (stereo not given) was run?
**A.** Its value is 1.99%.

**Q.** `Cc1c(C)c2ccc(OCC(=O)N3CCC(C(=O)O)CC3)c(C)c2oc1=O` was tested. Which “activity, negative = inhibition” value did it give?
**A.** The value was -0.415%.

**Q.** `COc1ccccc1N(CC(=O)Nc1ccc(C)cc1Cl)S(=O)(=O)c1cccs1` was tested. Which “activity, negative = inhibition” value did it give?
**A.** Its value is 0%.

**Q.** With `Cc1cc(NC(=O)COC(=O)/C=C/c2ccc(C)o2)no1` as the compound, how does the “activity, negative = inhibition” value read?
**A.** The value was 8.73%.

**Q.** `O=C(CNC(=O)C1COc2ccccc2O1)N/N=C/c1cc(Br)c(O)c(Br)c1` (stereo not given) was tested. Which “activity, negative = inhibition” value did it give?
**A.** Its value is -4.63%.

**Q.** Which “activity, negative = inhibition” value does the source give for `Cc1ccc(S(=O)(=O)N2CCCCC2)cc1NC(=O)[C@@H]1CCCN1C(=O)c1cccs1` here?
**A.** The value was -2.04%.

**Q.** How did the “activity, negative = inhibition” value turn out when `Cc1ccn2c(=O)c(NC(=O)c3cccc4ccccc34)c(C)nc2c1` was run?
**A.** Its value is -3.25%.

**Q.** With `C=Cn1cc[n+](CC(=O)c2ccc(OC)c(OC)c2)c1` as the compound, how does the “activity, negative = inhibition” value read?
**A.** The value was 8.02%.

**Q.** How did the “activity, negative = inhibition” value turn out when `CCN(CC)CCn1cnc2c1c(=O)n(CCOC(=O)c1cc(OC)c(OC)c(OC)c1)c(=O)n2C` was run?
**A.** Its value is 0.629%.

**Q.** With `Cc1cc(NC(=O)CCC(=O)N(CC(=O)NCC2CCCO2)c2ccccc2C)no1` (stereo not given) as the compound, how does the “activity, negative = inhibition” value read?
**A.** Its value is 2.91%.

**Q.** With `O=c1ccc2c(-c3ccccc3S(=O)(=O)O)c3ccc(O)c(O)c3oc-2c1O` as the compound, how does the Potency read?
**A.** The Potency was 2.39 µM (active).

**Q.** Which “activity, negative = inhibition” value does the source give for `CN1CCN(c2ccc(S(=O)(=O)N3CCOCC3)cc2NC(=O)CCc2ccccc2)CC1` here?
**A.** Its value is 1.42%.

**Q.** For `COCCN1C(=O)N(c2ccc(Cl)cc2)C(=O)C1CC(=O)Nc1cc(OC)cc(OC)c1` (stereo not given), which “activity, negative = inhibition” value is on record?
**A.** Its value is 3.53%.

**Q.** For `CCCN1C2CCCC1CC(NC(=O)NC13CC4CC(CC(C4)C1)C3)C2` (stereo not given), which “activity, negative = inhibition” value is on record?
**A.** Its value is -1.81%.

**Q.** Which “activity, negative = inhibition” value does the source give for `O=C(NCC(=O)N1CCCC(C(F)(F)F)C1)c1ccccc1F` (stereo not given) here?
**A.** Its value is -6.74%.

**Q.** Which “activity, negative = inhibition” value does the source give for `CS(=O)(=O)N(CC(=O)N1CCOCC1)c1cccc(Cl)c1Cl` here?
**A.** The value was -5.81%.

**Q.** With `Cc1ccc2c(=O)cc(C(=O)NCCc3ccc(S(N)(=O)=O)cc3)oc2c1C` as the compound, how does the “activity, negative = inhibition” value read?
**A.** The value was 1.41%.

**Q.** For `COC(=O)COc1ccc2c(c1C)O/C(=C\c1ccco1)C2=O`, which “activity, negative = inhibition” value is on record?
**A.** Its value is -12.5%.

**Q.** For `CCOc1ccc(NC(=O)c2ccc(CSc3nnnn3C)cc2)cc1`, which “activity, negative = inhibition” value is on record?
**A.** Its value is -15.6%.

**Q.** `CC1=NN(c2cccc(Cl)c2)C(=O)C12CC(C)=C(C)CS2` (stereo not given) was tested. Which “activity, negative = inhibition” value did it give?
**A.** The value was 2.05%.

**Q.** Which “activity, negative = inhibition” value does the source give for `Nc1cc(N)nc(SCc2ccc(Cl)cc2)n1` here?
**A.** Its value is -10.3%.

**Q.** With `CC(=O)c1nnn(-c2ccc(Cl)cc2C#N)c1C` as the compound, how does the “activity, negative = inhibition” value read?
**A.** Its value is -1.18%.

**Q.** For `Cc1cccc(NC(=S)Nc2ccc3cn[nH]c3c2)c1`, which “activity, negative = inhibition” value is on record?
**A.** Its value is 3.21%.

**Q.** With `Nc1[nH][nH]c(=O)c1N=Nc1ccc2c(c1)OCO2` as the compound, how does the “activity, negative = inhibition” value read?
**A.** The value was 2.23%.

**Q.** For `O=C(CSc1nc2ccccc2c(=O)[nH]1)Nc1nc(-c2ccc(Br)cc2)cs1`, which Potency is on record?
**A.** The Potency was 2.69 µM (active).

**Q.** For `CCCNC(=O)NC(=O)COC(=O)CC(NC(N)=O)c1ccc(Cl)cc1` (stereo not given), which “activity, negative = inhibition” value is on record?
**A.** Its value is -0.0234%.

**Q.** How did the “activity, negative = inhibition” value turn out when `Cc1ccc2c(C)c(C(=O)N(C)CCC3CCCCO3)oc2c1C` (stereo not given) was run?
**A.** Its value is -4.76%.

**Q.** `C=CCOc1ccc(/C=C2\SC(=S)N(CCC(=O)O)C2=O)cc1` was tested. Which “activity, negative = inhibition” value did it give?
**A.** The value was -6.36%.

**Q.** With `Cc1cccc(NC(=S)Nc2ccc(Cl)c(Cl)c2)c1` as the compound, how does the Potency read?
**A.** The Potency was 10.7 µM (active).

**Q.** Which “activity, negative = inhibition” value does the source give for `Cc1cccn2c(CN(C)C3CCCc4ccccc43)c(C(=O)N3CCOCC3)nc12` (stereo not given) here?
**A.** Its value is 0.624%.

**Q.** How did the Potency turn out when `O=C(Nc1ccncc1)c1ccc(Cl)c([N+](=O)[O-])c1` was run?
**A.** The Potency was 26.9 µM (active).

**Q.** How did the “activity, negative = inhibition” value turn out when `COc1ccc(Cl)cc1NC(=O)NC(C)C(C)(C)C` (stereo not given) was run?
**A.** The value was 0.905%.

**Q.** Which “activity, negative = inhibition” value does the source give for `COc1cc(S(=O)(=O)N2CCOCC2)ccc1NC(=O)COc1ccc(N(C)S(=O)(=O)c2ccc(C)cc2)cc1` here?
**A.** The value was 4.44%.

**Q.** `CC1CCN(C(=O)CN(c2ccc(Oc3ccccc3)cc2)S(C)(=O)=O)CC1` was tested. Which “activity, negative = inhibition” value did it give?
**A.** Its value is -2.4%.

**Q.** `COc1ccc(/C=C/C(=O)c2ccc(NS(=O)(=O)c3ccc(C)cc3)cc2)cc1O` was tested. Which “activity, negative = inhibition” value did it give?
**A.** The value was 9.84%.

**Q.** `Cc1cc(C(=O)Nc2c(C)nn(Cc3ccccc3)c2C)on1` was tested. Which “activity, negative = inhibition” value did it give?
**A.** The value was 3.52%.

**Q.** `Cc1ccc(/C=C2/SC(=S)N(CCC(=O)NCCCN3CCOCC3)C2=O)cc1` was tested. Which “activity, negative = inhibition” value did it give?
**A.** Its value is 2.57%.

**Q.** With `O=C(CCn1nnc2ccccc21)OCC(=O)c1ccc([N+](=O)[O-])cc1` as the compound, how does the “activity, negative = inhibition” value read?
**A.** Its value is -4.04%.

**Q.** `CN1C(CC(=O)Nc2ccc(Br)cc2)c2ccccc2CC1(C)C` (stereo not given) was tested. Which “activity, negative = inhibition” value did it give?
**A.** Its value is 3.31%.

**Q.** With `CCC(C)c1ccc(NC(=O)COC(=O)C2CCCC2)cc1` (stereo not given) as the compound, how does the “activity, negative = inhibition” value read?
**A.** The value was -1.93%.

**Q.** Which “activity, negative = inhibition” value does the source give for `Nc1nc(Nc2ccccc2F)nc(NC2CCCCC2)c1[N+](=O)[O-]` here?
**A.** Its value is -7.16%.

**Q.** `N/C(=N\OC(=O)Nc1ccc(Cl)c(Cl)c1)c1ncc(C(F)(F)F)cc1Cl` was tested. Which Potency did it give?
**A.** The Potency was 13.5 µM (active).

**Q.** For `CC(C)=CC(=O)Nc1nnc(-c2ccc(F)cc2)s1`, which “activity, negative = inhibition” value is on record?
**A.** The value was -10%.

**Q.** How did the “activity, negative = inhibition” value turn out when `CCOC(=O)N1CCN(C(=O)CN(C2CCCCC2)S(C)(=O)=O)CC1` was run?
**A.** The value was -3.12%.

**Q.** With `Nc1nc(SCc2ccc([N+](=O)[O-])cc2)c2ncn(C3OC(CO)C(O)C3O)c2n1` (stereo not given) as the compound, how does the Potency read?
**A.** The Potency was 12 µM (active).

**Q.** Which “activity, negative = inhibition” value does the source give for `COc1cccc(CNC(=O)CCC2CCCN(C(=O)c3ccc(F)c(Cl)c3)C2)c1` (stereo not given) here?
**A.** The value was -20.6%.

**Q.** For `Cc1ccc(OCC(=O)N2CCN(C(=O)c3cccnc3)CC2)cc1`, which “activity, negative = inhibition” value is on record?
**A.** Its value is -0.802%.

**Q.** How did the Potency turn out when `Cn1sc(=O)c2cc(S(=O)(=O)NC3CC3)ccc21` was run?
**A.** The Potency was 15.1 µM (active).
